Data from PubChem BioAssay AID1619 (SRMLSC, 2009).
Screen size: about 220,000 compounds; about 830 (0.38%) were called active.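 How the source made its calls: active means compound inhibiting the enzyme by more than half at any dose during confirmatory dose-response retesting; inconclusive means strong single-dose inhibitors picked by rank but not retested; inactive means the rest.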 A selection follows. Entries with a potency or affinity are not part of this list.

Molecular target: Leucine aminopeptidase (Plasmodium falciparum (isolate 3D7)) (UniProt Q8IL11)
Sequence (Q8IL11 whole entry, looked up): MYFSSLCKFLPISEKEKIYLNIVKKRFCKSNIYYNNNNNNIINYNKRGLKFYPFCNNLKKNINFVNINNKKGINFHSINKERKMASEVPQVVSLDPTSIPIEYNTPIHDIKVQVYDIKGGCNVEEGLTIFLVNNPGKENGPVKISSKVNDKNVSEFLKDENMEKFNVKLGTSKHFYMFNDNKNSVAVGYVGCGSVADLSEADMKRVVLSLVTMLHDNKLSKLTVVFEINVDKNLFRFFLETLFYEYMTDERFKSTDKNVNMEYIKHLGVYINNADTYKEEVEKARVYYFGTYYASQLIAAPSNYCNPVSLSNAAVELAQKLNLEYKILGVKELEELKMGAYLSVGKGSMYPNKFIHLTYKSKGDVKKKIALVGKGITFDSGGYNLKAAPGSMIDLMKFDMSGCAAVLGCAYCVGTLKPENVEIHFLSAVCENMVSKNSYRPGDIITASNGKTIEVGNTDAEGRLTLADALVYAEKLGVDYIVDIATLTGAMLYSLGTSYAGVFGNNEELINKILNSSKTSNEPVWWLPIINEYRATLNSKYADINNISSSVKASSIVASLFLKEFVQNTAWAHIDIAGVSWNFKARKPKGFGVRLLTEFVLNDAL
Experiment: P. falciparum M17LAP inhibitors, primary screen, biochemical, fluorogenic H-Leu-NHMec substrate, 1536-well (AID 1619);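 further: plate controls were full reaction with DMSO carrier for no effect and no enzyme background for full effect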
Settings: recombinant M17LAP, H-Leu-NHMec fluorogenic kinetic assay; at 30 µM; hits give high values

inhibition, inactive:
CC1(C)Cc2c(c(N3CCOCC3)nc3sc4c(N5CCOCC5)nnnc4c23)CS1 -1.05%
CCc1ccc(NC2=NCC(=O)N2c2ccc3c(c2)OCCO3)cc1 -5.16%
CCOC(=O)C1(CC2CC2)CCN(Cc2cn[nH]c2-c2cccc(F)c2)CC1 -3.31%
Cc1ccc(NC(=O)c2ccccc2OCC(=O)c2ccccc2)cc1 3.34%
CC(/C=N/NC(=O)Cc1cccn1C)=C\c1ccccc1 32.7%
O=C(Cc1cccs1)N/N=C/C(Cl)=C/c1ccccc1 -2.46%
O=C(Cc1cc(=O)[nH][nH]1)N/N=C/c1c(Cl)cccc1Cl 47.6%
O=C(Cc1ccc(Cl)cc1)N/N=C/c1c(Cl)cccc1Cl -10.8%
O=C(Cc1cc(=O)[nH][nH]1)N/N=C/C(Cl)=C/c1ccccc1 52.8%
CC(/C=N/NC(=O)Cc1cccs1)=C\c1ccccc1 -13.2%
O=C(CCCN1C(=O)c2cccc3cccc(c23)C1=O)NCCN1CCOCC1 4.16%
O=C(CCc1nnc(CCCCc2ccccc2)o1)NCc1cccc(F)c1 -1.09%
CCC(C)Oc1cc(-c2ccnc(Nc3cccc(Cl)c3)n2)ccn1 (stereo not drawn) 0.9%
CC(=O)Nc1ccc(S(=O)(=O)NCc2csc(-c3cccnc3)n2)cc1 5.75%
Cc1ccc(-c2cc(C(=O)Nc3ccc(S(=O)(=O)Nc4nc(C)cc(C)n4)cc3)c3ccccc3n2)cc1 -0.85%
CC(=O)NS(=O)(=O)c1ccc(NC(=O)c2cc(-c3ccc(C)c(C)c3)nc3ccccc23)cc1 -0.01%
Cc1ccc(-c2cc(C(=O)Nc3ccc(S(=O)(=O)Nc4ncccn4)cc3)c3ccccc3n2)cc1 39.1%
CC(=O)NS(=O)(=O)c1ccc(NC(=O)c2cc(-c3cccs3)nc3ccccc23)cc1 16.1%
COc1ccc2c(c1)nc(SCC(=O)c1ccc(Br)s1)n2C 43.5%
CCOC(=O)CCP(=O)(O)C(O)c1ccccc1 (stereo not drawn) 11.7%
COc1ccc(C(O)P(=O)(O)CCc2ccccc2)cc1 (stereo not drawn) 21.7%
O=C1OC(c2ccccc2)=C/C1=C\N1CCOCC1 8.13%
CC(C)[C@H](NC(=O)c1ccccc1)C(=O)OCC(=O)N1CCc2ccccc2C1 10.5%
COc1ccc(NC(=O)c2ccc(-n3cccn3)c([N+](=O)[O-])c2)cc1 1.4%
O=C(CCCOc1ccc(Cl)cc1Cl)n1nnc2ccccc21 69.2%
O=C(CCCOc1ccccc1)n1nnc2ccccc21 -0.57%
CN1CCN(C(=O)/C=C/c2ccc3c(c2)OCO3)CC1 6.85%
COc1ccc(-n2c(=O)c3c4c(sc3n(CC(=O)NC3CCCC3)c2=O)CCCC4)c(OC)c1 0%
COc1cc(NC(=O)Cc2cccs2)c(C(=O)O)cc1OC 4.5%
O=C(CC(Nc1ccccc1Cl)C(=O)O)c1ccccc1 (stereo not drawn) 19.8%
Cc1c(Cl)cccc1NC(CC(=O)c1ccccc1)C(=O)O (stereo not drawn) 49.4%
O=C(CCCN1C(=O)c2ccccc2C1=O)Nc1nncs1 0.65%
Oc1ccc(-c2nc(-c3ccc(O)c(O)c3)cs2)cc1 25.6%
COc1cc(-c2csc(C)n2)ccc1O -9.57%
Cc1cc(Cl)cc(Cl)c1OCCCCN(C)C 1.1%
COc1ccc(/C=C/C(=O)Nc2cc(=O)n(C)c(=O)n2C)cc1 50.5%
Cn1c(NC(=O)/C=C/c2ccccc2)cc(=O)n(C)c1=O 9.82%
CCCCC(CC)CNC(=O)/C=C/c1ccc(F)cc1 (stereo not drawn) 9.03%
COc1ccc(S(=O)(=O)Nc2ccc3c(c2)OCCO3)cc1Cl -0.34%
O=C1CC(CSc2ccc(Cl)cc2)=NN1 7.98%
Cc1cc(SCC2=NNC(=O)C2)c(Cl)cc1Cl 3.5%
O=C(O)COc1ccc(Cl)cc1CO 20%
CCOC(=O)C1=C(C)N(C)C(C)=C(C(=O)OCC)C1c1ccc(C(=O)OC)cc1 3.78%
CC(C)NC(=O)NC(=O)COc1c(F)c(F)cc(F)c1F -8.9%
CCNC(=S)Nc1ccc2cn[nH]c2c1 14.6%
CCc1ccc(NC(=S)Nc2ccc3cn[nH]c3c2)cc1 11.2%
CC(c1ccon1)N(C)Cc1cn(C)nc1-c1cccc(Cl)c1 (stereo not drawn) -1.33%
CN(C)c1ccc(/C=C2\CCC/C(=C\c3ccccc3)C2=O)cc1 5.08%
O=C1/C(=C/c2ccncc2)CCC/C1=C\c1ccncc1 -3.28%
COc1ccc(CC(=O)Nc2cc(S(=O)(=O)N3CCOCC3)ccc2N2CCOCC2)cc1 2.63%
O=C(Nc1cccc(Cl)c1)Nc1cccc(C(=O)O)c1 -7.66%
COc1ccc(NC(=O)Nc2ccc(CC(=O)O)cc2)cc1 2.73%
O=C(Nc1ccccc1)Nc1cccc(Cl)c1 15.7%
O=C(Nc1cccc([N+](=O)[O-])c1)Nc1cccc([N+](=O)[O-])c1 -0.88%
CC(=O)Nc1ccc(CC(=O)O)cc1 -5.89%
O=C(Nc1cccc(Cl)c1)Nc1cccc(Cl)c1 1.69%
COC(=O)c1cccc(NC(=O)Nc2ccc(Cl)cc2)c1 2.56%
O=C(Nc1ccc(OC(F)(F)F)cc1)Nc1cccc([N+](=O)[O-])c1 2.58%
O=C(COc1ccc(S(=O)(=O)N2CCCCC2)cc1)NC1CCCCC1 0.02%
O=C(NC(Cc1ccccc1)C(=O)O)/C(=C\c1ccccc1F)NC(=O)c1ccccc1 (stereo not drawn) 32.3%
O=C(NCc1ccco1)c1ccc(F)c(S(=O)(=O)N2CCCCC2)c1 8.34%
C#CCOc1nc(OCC#C)nc(OCC#C)n1 -14.6%
CC(C)(C)[C@@H]1C=C(C(=O)N2CCOCC2)O[C@H](OCc2ccc(CO)cc2)C1 0.65%
